# Laboratory results published in the supplement of paper PMC6555819.
# System: VDR:RXRa (NR concentration 270 nM, RXRa partner concentration 90 nM)
# Assay: PBM binding z-score (relative to random genomic background probes); higher = stronger binding; sequences stand for … in GC…GCGATTGACAGCGTAGAATGAAGG
# Method: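 Protein-binding microarray (Agilent 4x180K custom design, double-stranded 60-nt probes: 5' GC cap, 34-nt variable region, 24-nt constant primer region; full probe sequence given). Purified or IVT nuclear receptor:RXRα heterodimers (3:1 NR:RXRα, mostly 270:90 nM) or homodimers were incubated for 1 h in PBS with 2% milk and no ligand, then detected with Alexa488 antibodies. Fluorescence from o1-orientation probes (~5 replicates averaged) was converted to z-scores against 500 random hg19 background probes. Variable regions are seed direct-repeat (DR0–DR5) sites, all their single-nucleotide variants and half-site ablations.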
row,Sequence,PBM binding z-score
1,CCTGCTAGGTCAATCGTCAGCTAAAGCAGCTCGC,0.744
2,CCTGCTAGGTCATGATCAGCTAATCTACAGTATG,1.41
3,CGTCAAAGCTCAAGGTAACGTAACAGAAAGCAGC,-0.278
4,CACGAAAGGTCGTGCTCAGGTGAGTATACCAAAC,3.51
5,TCATATAGTTAATACAGGTGAAAGTCGGCATCTA,1.26
6,ACTAGTTGGTCAGCTGAGCTCACACACAATTCGG,-0.299
7,ATATGTAGGTTACAACCGGGTCATTCAGGCTATG,4.56
8,ATGTCTAGGTAACAAGTTCAGTGAAAGAGAGGAC,2.14
9,CTACTAAGGTGAACAAGGTCGTTGATTACTATTC,6.38
10,AATACAGGGTCAACGTAGGCCAGAGTACGCACAG,5.06
11,TCGAGTAGGGTACCAATGGGGCATTCAGCTTTCT,-0.337
12,ACTATTAGTTGACTTAGTGCAACCGATACGACGC,0.264
13,GCTATTAGTTGAAACGGCAACCGAATGATTCTCG,-0.413
14,TCGAGTAGGTTCGGGGCATTCAGAATGGCGTCGA,0.124
15,AGTCATAGTTCATCTAGGTAACGTAAGATATGCT,2.54
16,TTACCAAGGTGAGCTGAGGTCGTTGACCCAACTC,3.96
17,ACAGACAGGTGAGTGAACGTAACTCAGCTGGACG,-0.318
18,TTACCAAGGTGAACGTCGTTGATCCCTCTGTAGA,0.322
19,AGTCAAAGTTCATCTAGGTAATGTAAGATATGCT,5.13
20,TCATATAGGTATAGGTGAAAGTCGAACGATATGA,0.632

row,Sequence,PBM binding z-score
1,ATCGAAATGTCGAAGGTGAGTATACCCACCCGAA,-0.0982
2,ATAGGTAGGTTATCGGGTCATTCAGTTTGCGCAT,5.32
3,CAAACTACGTCAAAGGTCAAAGTCGAGCCAACCA,5.02
4,GGAACCAGGGCAAAGTTGATAGCATCTGTCGACG,0.607
5,CCTACTGGGCCATTCAGAGGTCATAGATCATATG,3.64
6,CCAGACAGGTGAAAGGAAACTCAGTCTGGTACGC,-0.116
7,AGAACGAGGGCACGCTAAGTTGATAGCAGAGTAG,1.65
8,CCGACTGGGGTAGAAAGGTTACCATACCATCCGG,0.692
9,CCTCGGAGGACAACAGGTGGTCAGAGCTGCCAGA,-0.645
10,CGAACTAGGTCAAGGACAGTGTATCTCCGCACGC,1.78
11,CCTTACGGCTCACGAGGTTATAGCACGACGAGCG,0.412
12,CCTCGGAGGACAAAAGGAGGTCAGAGCTGCCAGA,1.97
13,GCAACGAGGGCAAAGTTGATAGCATCTGTCGACG,1.26
14,ACAGACAGGTGATGAAGTTAACTCAGGCTATCAT,0.117
15,ACAGACAGGTGAATGAAGGTAACTCAGCTGGACG,-0.131
16,CAAACTAGGTTACAGAGGTCAAAGTCCGTGCGTA,7.06
17,CGTCCAAGGTCAAAGTTCAGTGAAGAGATGACGG,5.84
18,TCTGGTAGATCAAAGGTTAAGAAAGCCGAAGCCT,1.48
19,TTGCCTAGGTCAGATCGGGCCAGTATACGCTATA,0.82
20,ATCTCTAGGTAACCAAGTTCAATGAATGCCGAAC,4.66
